# Screen size: about 290,000 compounds; about 3,000 (1%) were called active. The entries come from a sample that favours actives as a whole. Values without a mark were called inactive. Rule as the data show it: active = inhibition mostly above about 36% (no sharp cut-off); inactive = mostly below about 34%.
# Experiment: inhibition of NOD1-driven NF-kB reporter – cell-based, luminescence, uHTS, primary screen (AID 1578);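 also: HEK-293T reporter cells stimulated with the NOD1 agonist gamma-tri-DAP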
# Settings: NOD1-driven NF-kB luciferase reporter cells, at 4 µM, active compounds read high
row,SMILES,inhibition
1,CC(=O)O/N=C(/c1nonc1N)N(C)C,-21.6%
2,CCOc1ccc(C(=O)Nc2nnc(S(=O)(=O)Nc3ccccc3C)s2)cc1,-17.1%
3,COc1ccc(NC(=O)Nc2cnccn2)c(OC)c1,-27.1%
4,CCOc1cc2nc(-c3ccc(OC)c(OC)c3)nc(N3CCOCC3)c2cc1OC,-23.5%
5,O=c1[nH]c([N+](=O)[O-])nn1C(c1ccccc1)c1ccccc1,6.5%
6,CC1CC2(CCCC2)Nc2ccc(F)cc21 (stereo not drawn),-2%
7,COc1cccc2c1C(CO)N1C(C#N)C3CC(C(=O)O)C(C1C2)N3C (stereo not drawn),102% (active)
8,O=C(COC(=O)Cc1ccc(Br)cc1)NCc1ccc(F)cc1,48.2% (active)
9,CC(C(=O)Nc1ccc2c(c1)OCO2)N(c1ccc(Cl)cc1)S(C)(=O)=O (stereo not drawn),-9.6%
10,CCCCCCC1CC(=O)NC(=O)N1 (stereo not drawn),45.3% (active)
11,Cc1[nH][nH]c(=O)c1/C=N/N1CCOCC1,-39.8%
12,Cc1cc(C)c(S(=O)(=O)NCc2cccnc2)cc1C,9.3%
13,Cc1ccc(Cn2ccnc2SCC(=O)NC2CCCC2)cc1,51.4% (active)
14,Cc1nc2ccc(NC(=O)c3cccs3)cc2c(=O)n1Cc1ccc(Cl)cc1,23%
15,Fc1ccc(-n2nnnc2-c2ccccc2Cl)cc1,-26.4%
16,O=C(O)c1ccc2c(=O)n3c(nc2c1)/C(=C/c1ccccc1Br)CC3,-85.4%
17,O=C(NCCc1ccccc1)C1CCC(=O)N1CCc1ccccc1 (stereo not drawn),2%
18,Cc1ccccc1NC(=O)Cc1nc(COC(=O)c2cc(Cl)ccc2O)cs1,-19.6%
19,COC(=O)[C@@]1(Cc2ccccc2)[C@@H]2C(=CC(=O)[C@H]2CC(=O)C(=O)N(C)C)CN1C(=O)c1ccccc1,47.7%
20,CCCN1C=CC(=C2C(=O)c3ccccc3C2=O)C=C1,97.9%
21,CCn1c(=O)c2cc(C(=O)NCc3cccs3)sc2c2ccccc21,-17.9%
22,COC(=O)C1C2C=CC3(CN(c4cccc(C)c4)C(=O)C13)O2 (stereo not drawn),-25.9%
23,Cc1cc(N/N=C/c2cccc(Cl)c2)nc(-n2nc(C)cc2C)n1,-0.3%
24,CC(C)N(C(=O)COC(=O)c1ccc(Cl)nc1)C(C)C,-35.6%
25,CC1(C)CN(c2cccc(Br)c2)C1=O,-15.6%

row,SMILES,inhibition
1,O=C(NCC(=O)N(c1ccc(Cl)cc1)C(C(=O)NC1CCCC1)c1ccncc1)c1ccco1 (stereo not drawn),-13.1%
2,CCc1nnc(NC(=O)CC23CC4CC(CC(Br)(C4)C2)C3)s1,-2.7%
3,COc1ccc(OCCOc2ccccc2[N+](=O)[O-])cc1,-19.1%
4,CS(=O)(=O)N(CC(=O)NCCSCc1c(F)cccc1Cl)c1cccc([N+](=O)[O-])c1,-2.1%
5,Cc1c(C(=O)N2CCCCC2)nn(-c2ccc(Cl)cc2)c(=O)c1C#N,-10.3%
6,C[n+]1cn(/N=C/c2ccccc2)c2ccccc21,75.1% (active)
7,CCCCc1n[nH]c2c1/C(=N/O)CC(C)(C)C2,-12.1%
8,Cn1nc([N+](=O)[O-])c(C(C#N)c2ccccn2)c(Cl)c1=O (stereo not drawn),-21.4%
9,Cc1csc(=S)n1-c1ccccc1,5.1%
10,Cc1cccc(-c2nc(CS(=O)CC(=O)NC(C)CCc3ccccc3)c(C)o2)c1 (stereo not drawn),20.6%
11,COc1ccc(OC)c2c1C(=O)c1ccccc1C2=O,-6.7%
12,O=C(Nc1ccccc1)Nc1cc([N+](=O)[O-])ccc1F,-17.9%
13,COc1ccc(C#Cc2ccc3c(=O)c4ccccc4n(C)c3c2)cc1,25.7%
14,CCCCN=Cc1c(C)[nH]n(-c2ccccc2)c1=S,0.8%
15,Fc1ccccc1CNc1ncnc2sccc12,25.2%
16,CCOC(=O)c1c(-c2ccc(C)o2)csc1NC(=S)NC(=O)N(C)C,97.4% (active)
17,COc1ccc2nc(NC3=NC(c4ccccc4)CC(=O)N3)nc(C)c2c1 (stereo not drawn),-18.7%
18,COc1ccc(C(=O)N/C(=C\c2cn(S(=O)(=O)N(C)C)c3ccccc23)C(=O)N2CCOCC2)cc1,-6.8%
19,COc1ccc(CCNC(=O)C(C)OC(=O)c2ccco2)cc1OC (stereo not drawn),-19.4%
20,CCCc1cc(=O)n2[nH]c(NC(=O)c3ccco3)nc2n1,1.1%
21,COc1ccc(CNC(=O)/C=C/c2ccc(OCCCF)cc2)cc1,-6.2%
22,CCOc1ccc(/C=C/c2nc(C#N)c(NCCCOC)o2)cc1,-11.6%
23,NC(=O)CN1C(=O)C(O)(CC(=O)/C=C\C=C\c2ccccc2)c2ccccc21 (stereo not drawn),17.8%
24,CCCCn1c(SCC(=O)Nc2nnc(C)s2)nc2c1c(=O)n(C)c(=O)n2C,6.2%
25,Cc1[nH]n2c(=O)cc(C(C)(C)C)nc2c1-c1ccccc1,85.3% (active)

row,SMILES,inhibition
1,CC(C)(C)C1=NN(c2ccc([N+](=O)[O-])cc2)C(c2ccccc2)C1 (stereo not drawn),-37.3%
2,CC(C)(C)c1ccc(NC(=O)N2CCN(c3ccc([N+](=O)[O-])cn3)CC2)cc1,29.4% (active)
3,COC(=O)/C(=N/Nc1ccccc1)N1CCCc2ccccc21,-10.5%
4,N#CCCN(C(=O)COc1ccc(Cl)cc1Cl)c1ccccc1,-24.1%
5,O=C(NCc1ccccc1)C(=O)Nc1cccc(C(=O)O)c1,39.8% (active)
6,Cc1cc(C)cc(C(=O)NCc2ccc3c(c2)OCO3)c1,-31%
7,Cc1ccc(CN2C3CCCC2CC(NC(=O)c2ccc(C)cc2)C3)cc1 (stereo not drawn),-21.4%
8,CCC1(C)Cc2ccccc2-c2nc3n(c(=O)c21)CCS3 (stereo not drawn),5.3%
9,Cc1ccc(C(=O)c2cncc(Br)c2)cc1,48.9% (active)
10,C=CCn1c(SCc2cc(=O)n3cc(C)ccc3n2)nnc1-c1ccc(F)cc1,-11.1%
11,C=CCn1c2ccccc2c2nnc(SCCCn3c(=O)[nH]c4ccccc43)nc21,60.9% (active)
12,CCOC(=O)c1cc(C)n(CCc2ccccc2)c1C,-18.3%
13,O=C(c1cc2sccc2n1Cc1ccc(F)cc1)N1CCCc2ccccc21,-9%
14,O=C(COC(=O)CCSc1ccccc1)Nc1ccc(F)cc1Cl,-14%
15,Nc1cc(-c2ccccc2)nn1Cc1ccccc1,-25.1%
16,CC1CCc2c(sc(NC(=O)c3ccco3)c2C(=O)O)C1 (stereo not drawn),14.4%
17,Cc1ccc(S(=O)(=O)c2nc(S(=O)(=O)c3ccccc3)sc2N2CCN(CCO)CC2)cc1,18%
18,COc1ccc(C(=O)NCC(=O)OCC(=O)Nc2cc(OC)ccc2OC)cc1,-4.7%
19,COc1ccc(OC)c(CCNC(=O)c2ccccc2NC(=O)C2=C(C)OCCS2)c1,-12.2%
20,Cc1ccc(-n2[nH]c(C)c(C=NC34CN5CN(CN(C5)C3)C4)c2=O)cc1C,9.5%
21,CC(=O)c1cccc(NC(=O)Cn2c(=O)oc3cc(S(=O)(=O)N4CCCC4)ccc32)c1,-4.9%
22,CCCOc1ccc(OCCCCNC(C)CC)cc1 (stereo not drawn),0.5%
23,CC(=O)c1ccc(-n2cc(-c3ccc(C(C)(C)C)cc3)[n+]3c2SCCC3)cc1,5.2%
24,CC1CN(C(=O)c2cc3ccccc3oc2=O)CC(C)O1 (stereo not drawn),0.9%
25,CCC(=O)Nc1ccc(Cl)c(NC(=O)c2ccccc2OC)c1,57.1% (active)

row,SMILES,inhibition
1,CN1CCN(CC(=O)Nc2nnc(-c3cccs3)s2)CC1,-26.2%
2,Cc1cc(C(=O)CSc2n[nH]c(-c3ccccc3F)n2)c(C)n1Cc1cccs1,29.2%
3,COCCSc1nnc(NC(=O)Cc2ccc(OC)cc2)s1,-20.4%
4,CCc1ccc(CNC(=O)c2ccc(NC(=O)C3=CSCCO3)cc2)cc1,-44.5%
5,CCN1C(=O)/C(=C/N(C)c2ccccc2)OC1=S,-15.3%
6,CCOC(=O)C1=C(C)N=c2s/c(=C/c3ccccc3)c(=O)n2C1c1ccc(OC)c(OC)c1 (stereo not drawn),-27.7%
7,CC(C)(C)c1ccc(Oc2ccc(N)cc2)cc1,82% (active)
8,CC1(C)CC2CC(C)(CN2c2ncnc3ccc(Br)cc23)C1 (stereo not drawn),39.1%
9,COc1ccc(-n2c(C)cc(/C=C3/SC(=O)N(CC(=O)N4CCOCC4)C3=O)c2C)cc1,-15%
10,COc1ccc(NC(=S)Nc2ccccn2)cc1,6.6%
11,CCOC(=O)c1c(N)sc(C(=O)Nc2ccccc2)c1C,-18.7%
12,Cc1ccccc1-c1ccc(=O)n(CC(=O)Nc2ccc(-n3cnnn3)cc2)n1,-5.3%
13,Cc1cc(CNC(=O)c2cccc([N+](=O)[O-])c2C)c2ccccc2n1,2.7%
14,O=C(O)c1cccc(Nc2ccc([N+](=O)[O-])cn2)c1,-19.2%
15,Cc1cc(Cl)ccc1NC(=S)N1CCN(Cc2ccc3c(c2)OCO3)CC1,79.9% (active)
16,CCCCNC(=O)N1CCN(c2ccccc2OC)CC1,-17.5%
17,Cc1cc(C)nc(-n2nc(C)c(Br)c2Nc2ccc(Br)cc2)n1,-10.9%
18,Cc1cc(S(=O)(=O)Nc2ccc(C(=O)NCC(C)(C)N3CCOCC3)cc2)ccc1F,-4.6%
19,COc1cc2c(cc1OC)C(c1ccccc1)N(C(=O)CCl)CC2 (stereo not drawn),43.6%
20,COc1ccc(NC(=O)C(Cl)=C(Cl)Cl)cn1,30.7%
21,CSCC(=O)N1CCC(Oc2cccc(C(=O)NCc3ccccn3)c2)CC1,-24%
22,COc1ccc(CC(=O)N/N=C\c2cc(Br)c(O)c(Br)c2)cc1,17%
23,Clc1ccc(N/N=C/c2ccncc2)cc1Cl,-40.8%
